Source: PubChem BioAssay (Tox21)
Inconclusive results are not listed. A call without a number means that no potency is given here. Active and inactive are the calls of the source. Calls come from the whole dose curve; as a rule, active = well fitted cell-killing curve with a large enough effect in the repeat runs; inconclusive = weak or mixed curves, or effect the other way; inactive = flat fitted curve, though single readings scatter.

Experiment: qHTS assay to identify small molecule antagonists of the retinoid acid receptor (RAR) signaling pathway - cell viability counter screen (AID 1159551); note: nearly all actives have a fitted effect of over 35% in size
Settings: C3RL4 cells viability, ATP luminescence (CellTiter-Glo), 6 h; series mostly up to 92.4 µM
From the text: U.S. Tox21 Program National Center for Advancing Translational Sciences [NCATS] NIH Chemical Genomics Center [NCGC] U.S. Environmental Protection Agency [EPA] National Institutes of Environmental Health Sciences [NIEHS] National Toxicology Program [NTP] U.S. Food and Drug Administration [FDA] Tox21 Assay Overview: All-trans Retinoic acid (atRA) is the potent natural metabolite of retinol and plays an important role in normal embryonic development and maintenance of cellular phenotype in adult animals. atRA is the activating ligand for the retinoic acid receptors (RARs) which form heterodimers with retinoid X receptors (RXRs) on the retinoic acid response element (RARE). Through activation of the RAR/RXRs nuclear receptors, atRA regulates the transcription of a large number of protein-coding genes and regulatory RNAs. Intracellular levels of atRA are controlled by the retinol signaling pathway (RSP) that regulates the biosynthesis and catabolism of atRA to maintain physiological levels. Chemicals that interfere with the RSP can cause abnormal intracellular levels of atRA and therefore are potential developmental toxicants. To assess compounds for the potential adverse effect on embryonic development through interfering with retinol signaling, a cell-based RARE luciferase reporter gene assay was used. C3RL4 cell line (OARSA/CFSAN/FDA, Laurel, MD) was used to screen Tox21 10K compound library for identifying inhibitors of the RSP. Also cytotoxicity was assessed by determining the viability of cells based on the quantitation of ATP.
Tox21 Assay Protocol Summary: C3RL4 cells were seeded at 1,000/well in 4 uL of assay medium into white solid 1,536-well tissue culture plates (Greiner Bio-One North America Inc. Monroe, NC) using a Multidrop Combi (Thermo Scientific, Waltham, MA) dispenser. After incubation at 37 C and 5% CO2 for an overnight, 23 nL of compounds dissolved in DMSO, positive control or DMSO only were transferred by a Pintool station (Kalypsys, San Diego, CA). One ul of 1 uM (final concentration) of Retinol was added right after the compound addition by using a Flying Reagent Dispenser (FRD) (Aurora Discovery, San Diego, CA). After 6 hr incubation at 37 C and 5% CO2, 5 uL of CellTiter-Glo reagent (Promega Corporation, Madison, WI) was added to each assay plate using an FRD. Luminescence was quantified on a ViewLux plate reader (PerkinElmer, Waltham, MA) after 30 min incubation at room temperature.

| Structure (SMILES) | Potency |
| --- | --- |
| CC1=CC(O)CC(C)(C)C1 (stereo not given) | inactive |
| O=C(O)Cc1ccc(-c2ccccc2)cc1 | inactive |
| CCOC(=O)[C@@H](C)Oc1ccc(Oc2nc3ccc(Cl)cc3o2)cc1 | inactive |
| CCC(C(=O)OCCOCCN(CC)CC)c1ccccc1 (stereo not given) | inactive |
| CCCCOC(=O)CCS | inactive |
| CN(C)CCOC1=Cc2ccccc2Sc2ccc(Cl)cc21 | inactive |
| COCC(O)CO (stereo not given) | inactive |
| C[Si](NC1CCCCC1)(NC1CCCCC1)NC1CCCCC1 | inactive |
| CC(=O)Nc1ccc(N)cc1 | inactive |
| CNC(=S)NC | inactive |
| CCN(Cc1cccc(S(=O)(=O)O)c1)c1ccc(C(=C2C=CC(=[N+](CC)Cc3cccc(S(=O)(=O)[O-])c3)C=C2)c2ccccc2)cc1 | inactive |
| O=C(O)c1c(O)c(-c2ccccc2)nc2ccccc12 | inactive |
| O=C(O)c1cccc(O)c1 | inactive |
| CCCCN(CCCC)C(=S)SSC(=S)N(CCCC)CCCC | inactive |
| COc1ccc(CCC(=O)c2c(O)cc(O[C@@H]3O[C@H](CO)[C@@H](O)[C@H](O)[C@H]3O[C@@H]3O[C@@H](C)[C@H](O)[C@@H](O)[C@H]3O)cc2O)cc1O | inactive |
| OC/C(Br)=C(\Br)CO | inactive |
| CC(C)(C)C(=O)O | inactive |
| COC(=O)c1cc(S(N)(=O)=O)ccc1OC | inactive |
| CC(=O)[C@H]1CC[C@H]2[C@@H]3C[C@H](C)C4=CC(=O)CC[C@]4(C)[C@H]3[C@@H](O)C[C@]12C | inactive |
| CC(C)CCCC(=O)O | inactive |

| Structure (SMILES) | Potency |
| --- | --- |
| CCCOCCOCCO | inactive |
| COCc1c(C(C)C)nc(C(C)C)c(/C=C/[C@@H](O)C[C@@H](O)CC(=O)O)c1-c1ccc(F)cc1 | inactive |
| C[N+](C)(C)CCOC(N)=O | inactive |
| Cc1nccn1-c1ccc(Sc2cccc(C3(C(N)=O)CCOCC3)c2)cc1 | inactive |
| O=[N+]([O-])c1cccc(S(=O)(=O)NCCNS(=O)(=O)c2cccc([N+](=O)[O-])c2)c1 | inactive |
| CO[C@H]1C=CO[C@@]2(C)Oc3c(C)c(O)c4c(O)c(c5c(c4c3C2=O)=NC2(CCN(CC(C)C)CC2)N=5)NC(=O)/C(C)=C\C=C/[C@H](C)[C@H](O)[C@@H](C)[C@@H](O)[C@@H](C)[C@H](OC(C)=O)[C@@H]1C | inactive |
| CCCCCCCCCOC(C)=O | inactive |
| CC(C)OCC1CO1 (stereo not given) | inactive |
| O=C1OCCN1/N=C/c1ccc([N+](=O)[O-])o1 | inactive |
| c1cnc2c(n1)CCCC2 | inactive |
| N#C/C(=C1\SCC(c2ccccc2Cl)S1)n1ccnc1 (stereo not given) | inactive |
| NC(=O)Nc1ccc(Cl)cc1 | inactive |
| O=C(O)c1ccc(CO)o1 | inactive |
| CCc1c2c(nc3ccc(OC(=O)N4CCC(N5CCCCC5)CC4)cc13)-c1cc3c(c(=O)n1C2)COC(=O)[C@]3(O)CC | inactive |
| COC(=O)Nc1nc2ccc(C(=O)c3cccs3)cc2[nH]1 | inactive |
| C1COCO1 | inactive |
| O=C(C(=O)c1ccccc1)c1ccccc1 | inactive |
| Cc1cc(OI)c(C(C)C)cc1-c1cc(C(C)C)c(OI)cc1C | inactive |
| Nc1nc(Cl)nc2c1ncn2[C@@H]1O[C@H](CO)[C@@H](O)[C@@H]1F | inactive |
| CCC(C)(O)CCC=C(C)C (stereo not given) | inactive |
